Reference: PubChem BioAssay (NCATS)
Where “and” joins values, the source holds several entries; their conditions need not be identical. Identical values can stand only once. Inconclusive results are not listed. Calls of active or inactive are those of the source. Unless noted, the call rests on the fitted dose curve; in most records, active means well fitted curve in the direction sought with a large enough effect; inconclusive means small, poorly fitted or top-dose-only effect, or another doubt; inactive means no such curve, though single readings can be large; an effect the other way counts as inactive or inconclusive.

How the values were obtained:
[1] = target: T1, Hexokinase-4 (Homo sapiens) + Glucokinase regulatory protein (Homo sapiens) (UniProt P35557+Q14397); test: qHTS assay for inhibitors of recombinant human GCK-GKRP interaction: ADP-Glo assay (AID 743206);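 further: plate controls were DMSO plus enzyme for no effect and no enzyme for full effect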
Outline: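 Pin-transferred compounds meet a 15 nM GST-GCK/15 nM FLAG-GKRP/2 uM S6P mix (dispense concentrations). ATP is then added to 0.4 mM final with 5 mM glucose, and the reaction runs 60 min at room temperature. ADP is quantified luminescently.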

[2] = target: T1, Hexokinase-4 (Homo sapiens) + Glucokinase regulatory protein (Homo sapiens); test: qHTS assay for inhibitors of recombinant human GCK-GKRP interaction: HTRF assay (AID 743207);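 further: 0% = DMSO with GCK present and -100% = DMSO wells lacking GCK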
Outline: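 HTRF read-out (ex 320 nm; 615/665 nm emission) after 60 min RT equilibration of 5 nM GST-GCK, 5 nM FLAG-GKRP, 2 uM S6P, compound and anti-FLAG/anti-GST detection antibodies; signal normalized between DMSO wells with and without GCK.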

[3] = qHTS Assay for Identifying Gametocytocidal Compounds (AID 743244); further: potency means the concentration at half of the fitted maximal effect;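 on max response: on the % scale 0 is the no-effect control and ±100 the full control effect; actives lower the fluorescent signal which means gametocytes are killed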; details: P. falciparum 3D7 stage III-V gametocytes, alamarBlue, 72 h; max response: stronger effect = lower value
Outline: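 Fluorescence at Ex 525/Em 598 nm, recorded 24 h after alamarBlue addition, reports residual metabolic activity of 3D7 gametocytes (stages III–V) following 72 h compound exposure at 37 °C, 5% CO2.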

[4] = qHTS assay for cell viability of the p53RE-bla HCT-116 cell line (AID 743292); further: nearly all actives have a fitted effect of over 55% in size; further: potency means the concentration at half of the fitted maximal effect
Outline: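 Compound-exposed HCT-116 (p53RE-bla) cells, 4,000 per well, were kept 16 h at 37 C following a 5 h preincubation. Cell number was estimated from total ATP by CellTiter-Glo luminescence read after 30 min at room temperature.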

[5] = qHTS profiling of the MIPE4 collection as inhibitors of Plasmodium falciparum (3D7) proliferation (AID 743344; call rule not given here;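 further: scaled between DMSO vehicle wells and 0.29 µM artemisinin as full inhibition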); details: P. falciparum 3D7 in erythrocytes, SYBR Green DNA fluorescence, 72 h; at 28.5 µM (top of the series) unless noted
Outline: (§1)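 Parasite DNA was quantified by SYBR Green I fluorescence (ex 485, em 535 nm) after overnight lysis in saponin/Triton buffer at room temperature. Cultures at 0.3% parasitemia and 2.5% hematocrit were first exposed to compound for 72 h at 37 C; signals were normalised to artemisinin (0.29 uM) and vehicle wells.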

[6] = qHTS profiling of the MIPE4 collection as inhibitors of Plasmodium falciparum (DD2) proliferation (AID 743345; call rule not given here); details: P. falciparum Dd2 in erythrocytes, SYBR Green DNA, 72 h; at 28.5 µM (top of the series) unless noted
Outline: as §1

[7] = qHTS profiling of the MIPE4 collection as inhibitors of Plasmodium falciparum (DD2) proliferation (Rep 2) (AID 743346; call rule not given here); details: P. falciparum Dd2 in erythrocytes, SYBR Green DNA, 72 h; at 28.5 µM (top of the series) unless noted
Outline: as §1

[8] = qHTS profiling of the MIPE4 collection as inhibitors of Plasmodium falciparum (HB3) proliferation (AID 743347; call rule not given here;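 further: plate controls were DMSO vehicle wells for no effect and artemisinin wells for full effect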); details: P. falciparum HB3 in erythrocytes, SYBR Green DNA, 72 h; at 28.5 µM (top of the series) unless noted
Outline: as §1

[9] = High-throughput drug toxicity screening in the BPDCN cell line Gen2.2 (AID 1224824; call rule not given here;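 further: cells exposed to compounds for 48 h before reading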); details: Gen2.2 BPDCN cells; at 45.8 µM (top of the series) unless noted
Outline: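 CellTiter-Glo luminescence after 48 h compound exposure of Gen2.2 cells; percent activity set with DMSO as 100% and bortezomib (9.2 uM final) as 0%. Cells seeded at 500 per well, RPMI + 10% FBS, 37 °C.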

[10] = High-throughput drug toxicity screening in the BPDCN cell line Cal-1 (AID 1224825; call rule not given here); details: Cal-1 BPDCN cell viability, qHTS; at 45.8 µM (top of the series) unless noted
Outline: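 CellTiter-Glo luminescence after 48 h compound exposure; percent activity scaled with DMSO as 100% and bortezomib (9.2 uM final) as 0%. Cal-1 cells seeded at 500/well in RPMI, 10% FBS, no phenol red.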

[11] = qHTS assay for measurement of the activity of small molecule inhibitors on Zika virus induced Caspase-3 activity in human iPSC derived neural progenitor cells (hNPCs) (AID 1224857); further: % of control where 0% means no effect; nearly all actives have a fitted effect of over 65% in size
Outline: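 Zika virus (2 FFU/cell) infection of human iPSC-derived NPCs, 6 h, following 1 h compound preincubation. Read-out: Caspase-Glo 3/7 luminescence.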

[12] = qHTS assay for measurement of the activity of small molecule inhibitors on Zika virus induced Caspase-3 activity in human astrocytoma cells (AID 1224859);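 further: plate controls were ZIKV-infected untreated cells for no effect and uninfected cells for full effect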
Outline: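 Caspase activation in ZIKV-infected SNB-19 cells (2 FFU/cell, 6 h) measured by Caspase-Glo 3/7 luminescence after 30 min RT; compound pre-incubated 1 h; normalised to uninfected and infected controls.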

[13] = qHTS Screen of the MIPE 4.0 Collection Against Ewings Sarcoma (RDES) (AID 1259252); further: nearly all actives have a fitted effect of over 35% in size; further: potency means the concentration at half of the fitted maximal effect
Outline: (§2)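 Dose series incubated 48 h with cells in RPMI plus 5% FBS, glutamine and penicillin/streptomycin; cell viability then quantified via CellTiter-Glo.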

[14] = qHTS Screen of the MIPE 4.0 Collection Against Ewings Sarcoma (TC71) (AID 1259253); further: nearly all actives have a fitted effect of over 40% in size; further: potency means the concentration at half of the fitted maximal effect
Outline: as §2

[15] = qHTS Screen of the MIPE 4.0 Collection Against Ewings Sarcoma (EW8) (AID 1259255); further: nearly all actives have a fitted effect of over 35% in size; further: potency means the concentration at half of the fitted maximal effect;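 on viability: 100% = DMSO-treated cells and 0% = medium-only wells without cells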
Outline: as §2

[16] = qHTS Screen of the MIPE 4.0 Collection Against Ewings Sarcoma (TC32) (AID 1259256); further: nearly all actives have a fitted effect of over 45% in size; further: potency means the concentration at half of the fitted maximal effect
Outline: as §2

[17] = qHTS assay for cell viability of HEK293 cells (AID 743288); details: ATP luminescence (CellTiter-Glo), 18 h; max response: stronger effect = lower value; further: on the % scale 0 is the no-effect control and ±100 the full control effect; nearly all actives have a fitted effect of over 50% in size
Outline: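 ATP luminescence (CellTiter-Glo) reports metabolically competent cell number after parental HEK293 cells, 2,000/well, were treated with DMSO-dissolved compounds for 18 h at 37 C; reagent incubation 30 min, room temperature.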

T1 sequence (P35557 whole entry, looked up): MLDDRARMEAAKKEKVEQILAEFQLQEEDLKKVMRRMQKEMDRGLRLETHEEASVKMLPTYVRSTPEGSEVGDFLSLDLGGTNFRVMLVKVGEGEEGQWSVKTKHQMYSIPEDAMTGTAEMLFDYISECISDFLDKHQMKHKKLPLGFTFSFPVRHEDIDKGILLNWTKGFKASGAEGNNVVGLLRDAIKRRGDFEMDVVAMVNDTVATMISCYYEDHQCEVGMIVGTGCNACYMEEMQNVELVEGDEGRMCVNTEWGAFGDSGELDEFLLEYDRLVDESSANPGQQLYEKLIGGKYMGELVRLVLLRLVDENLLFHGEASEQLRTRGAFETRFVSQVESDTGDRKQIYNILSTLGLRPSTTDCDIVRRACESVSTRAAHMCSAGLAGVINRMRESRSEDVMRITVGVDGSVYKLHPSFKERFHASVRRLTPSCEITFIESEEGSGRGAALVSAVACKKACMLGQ
T1 sequence (Q14397 whole entry, looked up): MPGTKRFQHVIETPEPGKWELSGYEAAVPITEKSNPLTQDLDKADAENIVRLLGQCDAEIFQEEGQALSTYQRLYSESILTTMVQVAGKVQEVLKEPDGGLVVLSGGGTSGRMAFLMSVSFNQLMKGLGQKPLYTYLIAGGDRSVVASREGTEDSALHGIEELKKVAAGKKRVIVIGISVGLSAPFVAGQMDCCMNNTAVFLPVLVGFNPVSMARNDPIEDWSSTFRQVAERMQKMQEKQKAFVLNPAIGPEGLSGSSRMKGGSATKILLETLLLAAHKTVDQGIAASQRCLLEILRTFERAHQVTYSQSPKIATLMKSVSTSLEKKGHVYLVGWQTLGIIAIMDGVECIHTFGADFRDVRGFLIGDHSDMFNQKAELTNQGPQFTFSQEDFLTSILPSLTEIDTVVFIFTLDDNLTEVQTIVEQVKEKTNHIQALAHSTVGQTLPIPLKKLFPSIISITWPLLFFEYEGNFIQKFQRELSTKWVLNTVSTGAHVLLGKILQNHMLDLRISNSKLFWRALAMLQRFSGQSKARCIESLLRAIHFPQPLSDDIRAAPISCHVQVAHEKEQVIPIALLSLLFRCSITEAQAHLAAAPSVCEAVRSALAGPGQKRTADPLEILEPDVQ

CN(Cc1cnc2nc(N)nc(N)c2n1)c1ccc(C(=O)N[C@@H](CCC(=O)O)C(=O)O)cc1
Potency [1]: inactive | Potency [2]: inactive | max response [3]: -2.41% (inactive) and 9.8% (inactive) | Potency [4]: 0.282 µM (active) | parasite growth, % of DMSO control [5]: 8.82% | parasite growth remaining, % of DMSO control (lower = more inhibition) [6]: 7.1% | parasite growth, % of control (lower = inhibition) [7]: 8.39% | growth, % of control [8]: 19.5% | cell viability, % of control (lower = more cytotoxic) [9]: 70% | viability (% of control) [10]: 9.1% | Potency [11]: inactive | Potency [12]: inactive | Potency [13]: 0.0332 µM (active) | Potency [14]: 0.0148 µM (active) | Potency [15]: 0.0264 µM (active) | Potency [16]: 0.0372 µM (active)

CC(CCc1ccc(O)cc1)NCCc1ccc(O)c(O)c1 (stereo not given)
Potency [1]: inactive | Potency [2]: inactive | max response [3]: 27.1% (inactive) | parasite growth, % of DMSO control [5]: 52.3% | parasite growth, % of control (lower = inhibition) [7]: 62.7% | growth, % of control [8]: 92.8% | cell viability, % of control (lower = more cytotoxic) [9]: 5% | viability (% of control) [10]: 9.22% | Potency [11]: inactive | Potency [12]: inactive | Potency [14]: 23.5 µM (active) | Potency [15]: 23.5 µM (active)

OCCN(CCO)c1nc(N2CCCCC2)c2nc(N(CCO)CCO)nc(N3CCCCC3)c2n1
max response [3]: 7.4% (inactive) | parasite growth, % of control (lower = inhibition) [7]: 36.9% | cell viability, % of control (lower = more cytotoxic) [9]: 130% | viability (% of control) [10]: 95.3% | Potency [11]: inactive | Potency [12]: inactive | Potency [14]: 20.9 µM (active)

Nc1ccn([C@H]2CC[C@@H](CO)O2)c(=O)n1
Potency [1]: inactive | Potency [2]: inactive | max response [3]: -9.19% (inactive) and 7.53% (inactive) | max response [17]: 3.55% (inactive) and 2.55% (inactive) | Potency [4]: inactive | parasite growth, % of DMSO control [5]: 114% | parasite growth remaining, % of DMSO control (lower = more inhibition) [6]: 115% | parasite growth, % of control (lower = inhibition) [7]: 74.1% | growth, % of control [8]: 176% | cell viability, % of control (lower = more cytotoxic) [9]: 251% | viability (% of control) [10]: 102% | Potency [11]: inactive | Potency [13]: inactive | Potency [14]: inactive | Potency [15]: inactive | Potency [16]: inactive

COc1ccc(CCN(C)CCCC(C#N)(c2ccc(OC)c(OC)c2)C(C)C)cc1OC (stereo not given)
Potency [1]: inactive | Potency [2]: inactive | max response [17]: 0.749% (inactive) | Potency [4]: inactive | cell viability, % of control (lower = more cytotoxic) [9]: 96.5% [at 92.2 µM] | viability (% of control) [10]: 105% [at 92.2 µM] | Potency [11]: inactive | Potency [12]: inactive | Potency [13]: inactive | Potency [15]: inactive

Clc1ccccc1C(c1ccccc1)(c1ccccc1)n1ccnc1
Potency [1]: inactive | Potency [2]: inactive | Potency [3]: 2.51 µM (active) and 2.09 µM (active) | parasite growth, % of DMSO control [5]: 4.91% | parasite growth remaining, % of DMSO control (lower = more inhibition) [6]: 6.19% | parasite growth, % of control (lower = inhibition) [7]: 11% | growth, % of control [8]: 5.57% | cell viability, % of control (lower = more cytotoxic) [9]: 52.9% | viability (% of control) [10]: 74% | Potency [11]: inactive | Potency [12]: inactive | Potency [14]: 20.9 µM (active)

OCCN1CCN(CCCN2c3ccccc3Sc3ccc(C(F)(F)F)cc32)CC1
Potency [1]: inactive | Potency [2]: inactive | parasite growth, % of DMSO control [5]: 7.22% | parasite growth, % of control (lower = inhibition) [7]: 23.4% | growth, % of control [8]: 10.5% | cell viability, % of control (lower = more cytotoxic) [9]: 85.8% | viability (% of control) [10]: 6.77% | Potency [11]: inactive | Potency [12]: inactive | Potency [16]: 23.5 µM (active)

CN1CCN(C2=Nc3cc(Cl)ccc3Nc3ccccc32)CC1
max response [3]: -2.07% (inactive) and 20.9% (inactive) | cell viability, % of control (lower = more cytotoxic) [9]: 121% | viability (% of control) [10]: 83.1% | Potency [11]: inactive | Potency [12]: inactive | Potency [13]: inactive

CCC1(c2ccccc2)C(=O)NCNC1=O
Potency [1]: inactive | Potency [2]: inactive | max response [3]: 16.7% (inactive) and 25% (inactive) | max response [17]: -2.05% (inactive) and -6.21% (inactive) | Potency [4]: inactive | parasite growth, % of DMSO control [5]: 109% | parasite growth remaining, % of DMSO control (lower = more inhibition) [6]: 102% | parasite growth, % of control (lower = inhibition) [7]: 107% | growth, % of control [8]: 91% | cell viability, % of control (lower = more cytotoxic) [9]: 15.1% | viability (% of control) [10]: 8.03% | Potency [11]: inactive | Potency [13]: 9.35 µM (active) | Potency [14]: 11.8 µM (active) | Potency [15]: 18.7 µM (active) | Potency [16]: 14.8 µM (active)
